Out of some 48,000 compounds screened, about 13,000 (27%) showed an effect of 50% or more. This is one part of the list.
system: Wolbachia pipientis; test: Anti-Wolbachia Cell-Based Screen; format: functional; set-up: scale not given: in the data most compounds retested in dose-response had high values; settings: 5 µM

SMILES | Percent Effect
CC(C)[C@H](N)C(=O)N1CCSc2ccccc2C1.Cl | 101.9%
COC(=O)c1cccn1C1CCN(CCN2C(=O)CCC2=O)CC1 | 85.14%
CCCN1C(=O)c2ccccc2C1OC (stereo not drawn) | 104.1%
CCc1nnc2n1CCN(Cc1csc(-c3ccccc3)n1)C2 | -8.809%
CN(Cc1c(F)cccc1Cl)C(=O)CN(C)C1CCc2ccccc21 (stereo not drawn) | -6.423%
N#Cc1ccc(C(=O)N2CC(c3nc(-c4ncccn4)no3)C2)cc1 | 10.08%
O=C(CC1OCCc2ccccc21)NCC1(O)CCCCC1 (stereo not drawn) | -10.96%
OC(CN(Cc1ccccc1)Cc1ccccn1)c1cccs1 (stereo not drawn) | -16.67%
CC(=O)N1CCN(Cc2c(C)sc3ccccc23)CC(O)C1 (stereo not drawn) | -5.1%
Cc1cc(C(=O)NCc2ccc(-c3n[nH]cc3C(=O)N(C)C)cc2)on1 | 136.2%
COc1cc(C)c(CNC(C)c2csc(C3CC3)n2)cc1OC (stereo not drawn) | 30.24%
CCOc1ccccc1-n1c(C2CC2)n[nH]c1=O | 101.4%
Cc1cc(NC(=O)CN2CCN(c3nccs3)C(C)C2)no1 (stereo not drawn) | 110.3%
CCCc1ccc(CN2CCN(c3ncccn3)[C@@H]3CS(=O)(=O)C[C@@H]32)o1 | -1.361%
CCOCc1nccc(-c2ccc(OCC)c(C(=O)O)c2)n1 | -8.809%
COCCN1C[C@@H]2CN(S(=O)(=O)c3cccs3)C[C@@H]2C1=O | -21.25%
COc1cccc(CCC(=O)N2CCCC(n3cc(C)cn3)C2)c1 (stereo not drawn) | -1.259%
CNC(=O)c1sccc1S(=O)(=O)NC | -5.377%
CC(C)c1cc(=O)[nH]c(C(C)(C)N)n1.Cl | -9.286%
c1cnn(CC2CN(Cc3csc(C4CCCCC4)n3)CCO2)c1 (stereo not drawn) | 111.5%
Cc1ccc(CN2CCC(O)(Cn3ccc4ncccc43)CC2)o1.Cl | 100%
CCC(=O)N1CCN(c2ccc(C(=O)OC)cc2)CC1C (stereo not drawn) | -6.169%
Cc1nc(C)n(CC2CCCCN2Cc2nc3ccccc3o2)n1 (stereo not drawn) | 96.27%

SMILES | Percent Effect
CC(C)CN1CC(O)CN(S(=O)(=O)c2ccccc2)CC1=O (stereo not drawn) | 100.2%
CCN(CCCNC(=O)c1cc2cccc(F)c2o1)S(C)(=O)=O | 13.88%
Cc1ncsc1CN1C[C@@H]2COC[C@]2(CNC(=O)c2ccco2)C1.O=C(O)C(F)(F)F | -13.65%
CN(C(=O)CCOc1ccccc1)C1CCN(CC2CCOC2)CC1 (stereo not drawn) | -10.27%
CCC(CC)NC(=O)CN1CCN(C(=O)N(C)C)CC1 | 29.72%
Cc1c[nH]cc1C(=O)N1CCN(CCc2cccs2)CC1 | -2.994%
CC(C)N(C)Cc1cnc2n1CCN(C(=O)c1cccs1)C2 | 6.203%
Cc1nn(C)c(Cl)c1C1CCCN1Cc1cn2ccsc2n1 (stereo not drawn) | 41.71%
Cc1ccc(-c2ccnc(N[C@H]3COC[C@@H]3N3CCCCC3)n2)c(C)n1 | 10.8%
Cc1ccc(NS(=O)(=O)c2cccc(C#N)c2)c(CN(C)C)c1 | 5.777%
COC(=O)c1cccc(S(=O)(=O)NC(=O)COC2CCCC2)c1 | 86.25%
CN(Cc1ncc[nH]1)c1nc(-c2ccccn2)nc2c1CCNCC2 | -0.01551%
Cc1ccc(C(C(=O)N(C)CCc2cn[nH]c2)N(C)C)cc1 (stereo not drawn) | 3.285%
CC[C@@H]1N(Cc2ccc(F)cc2)CCC[C@]12CCC(=O)N2CCOC.O=C(O)C(F)(F)F | 105%
CCOC(=O)c1coc(N2CCN(Cc3cc(C)cc(C)c3)C(=O)C2)n1 | -24.84%
O=C(c1c[nH]c2ncccc12)N1CCC(COc2ccccc2)CC1 | -0.9312%
CCO[C@@H]1CO[C@@]2(CCCN(Cc3scnc3C)C2)C1.O=C(O)C(F)(F)F | -0.3895%
O=C(C1CCCCN1Cc1nc(-c2ccco2)no1)N1CCCC1 (stereo not drawn) | -6.382%
Cc1nc(CN2CCCN(CC(=O)N(C)C(C)(C)C#N)CC2)no1 | 10.3%
Cc1ccc(C(=O)N(C)CCNS(C)(=O)=O)cc1Br | -2.447%
Cc1nc(CN2CC[C@H]3[C@@H]2CCC(=O)N3c2cnn(C)c2)cs1.O=C(O)C(F)(F)F | 98.36%
CCN(CC1CCOC1)C(=O)CSCC(=O)Nc1ccc(C)cc1 (stereo not drawn) | 4.187%
N#Cc1ccc(N2CCCC2Cn2cncn2)nc1 (stereo not drawn) | 6.543%

SMILES | Percent Effect
O=C(O)C(F)(F)F.c1ncn(Cc2cn3c(n2)CN(CC2CCCCC2)CC3)n1 | -9.983%
O=C(Cn1cc(C2CC2)nn1)NC(c1cc(F)ccc1F)C1CC1 (stereo not drawn) | -5.532%
CCn1cc(CN2CCC(C3CCN(C)CC3)CC2)cc1C#N | 8.542%
CCc1nccn1CCC(=O)N1CC[C@@H](c2ccc(F)cc2)[C@H](O)C1 | -13.2%
Cc1cccc(CN2CC3(CCN(C(N)=O)CC3)OCC2=O)n1 | 101.1%
COc1c(C2CCCN2Cc2nnc(C3CC3)n2C)c(C)nn1C (stereo not drawn) | 1.396%
CC(C)(C)c1cc(C(=O)N2CCOC(c3cnccn3)C2)[nH]n1 (stereo not drawn) | 139%
FCCOc1cccc(NCc2c[nH]nc2-c2cccnc2)c1 | -17.01%
Cl.Cn1nc(C2CCCN(Cc3cc(F)cc(F)c3)C2)c2nccnc21 (stereo not drawn) | 114.5%
COCCCNC(=O)NCc1ccc(N2CCOC(C)C2)nc1 (stereo not drawn) | -2.359%
CCn1nnc2c1CCN(C(=O)c1ccc3c(c1)OCO3)C2COC (stereo not drawn) | -29.17%
CC1=C(c2ccc(Cl)cc2)S(=O)(=O)N=C1N1CCc2ccccc21 | 182.9%
O=C(O)c1ccc(CCNC(=O)C2(c3ccccc3)CC2)cc1 | 2.318%
CNC(=O)c1c(C)cccc1NCc1noc(C2CC2)n1 | -16.59%
OCC(O)CSCc1cn(-c2ccc(Cl)c(Cl)c2)nn1 (stereo not drawn) | -1.515%
CC1(C)CNC(=O)c2nc(CCN3CCOCC3)[nH]c2C1 | -31.15%
Cc1ccc(CNCCC(O)(c2nccn2C)C(F)(F)F)o1 (stereo not drawn) | -16.77%
CCc1cc(C(=O)NCC2CCN(Cc3cccc(C#N)c3)C2)on1 (stereo not drawn) | 4.535%
Cc1nc(CN2CCCC(Nc3ncnc4c3CCC4)C2)no1 (stereo not drawn) | -2.2%
CNc1nc(C(=O)N2CCCC(c3nccn3CC3CCC3)C2)cs1 (stereo not drawn) | 4.458%
NC(=O)c1ccc(C(=O)N2CCCC(n3ccnc3)C2)s1 (stereo not drawn) | 109.7%
CCCc1cc(=O)n(CC(=O)NCCOC)c(-n2nc(C)cc2C)n1 | 110%
